Among the test systems are NCI-H23 lung; NCI-H226 lung; NCI-H322M lung; HOP-62 NSCLC; NCI-H460 lung; HOP-92 NSCLC; NCI-H522 lung; A549/ATCC NSCLC; 786-0 renal; COLO 205 colon.
What all share (experiment): NCI-60 one-dose screen, 48 h (100 = growth as untreated, 0 = no growth, -100 = all killed)
Common to all, as to conditions: 10 µM unless noted

Compounds without any hit were thinned out: in the full panel of roughly 83,000, 20% have a hit.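 The endpoint reported here, percent growth, reads 100 for growth as untreated, 0 for no net growth and -100 for all cells dead.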 Unmarked numbers belong to inactive results. Calls of active or inactive are those of the source. How the source made its calls: active means growth percent below 10; inactive means the rest.

On to `CN1/C(=C\C=C\C2=[N+](C)c3ccccc3C2(C)C)C(C)(C)c2ccccc21`, for which the growth in the test on NCI-H23 lung is -6.67% (active); in the test on NCI-H226 lung, 5.56% (active); with NCI-H322M lung, 8.56% (active); in the test with HOP-62 NSCLC it was 3.55% (active); with NCI-H460 lung, 0.247% (active); in the test with HOP-92 NSCLC, -18.1% (active). Besides, the growth was -41.7% (active) in the test with NCI-H522 lung, 6.73% (active) in the test with A549/ATCC NSCLC, 2.93% (active) in the test on 786-0 renal and -88.5% (active) in the test with COLO 205 colon.
As to `CN(C)C(=O)c1cc2cnc(Nc3ccc(-c4csc5c(=O)cc(N6CCNCC6)oc45)cc3)nc2n1C1CCCC1`, the growth with NCI-H23 lung was 0.906% (active); in the test on NCI-H226 lung, 16.1%; with NCI-H322M lung, 23%; with HOP-62 NSCLC it was 21.4%; in the test with NCI-H460 lung, 7.5% (active); in the test on HOP-92 NSCLC, 31.3%. Also, the growth with NCI-H522 lung was 46.5%; in the test with A549/ATCC NSCLC, 2.05% (active); in the test on 786-0 renal, 7.89% (active); with COLO 205 colon, 11%.
With `COc1c2ccccc2c(OC)c2[nH]c(=O)ccc12`, the growth is -11.3% (active) in the test with NCI-H23 lung; 37.1% in the test with NCI-H226 lung; 22.2% with NCI-H322M lung; -13.2% (active) in the test on HOP-62 NSCLC; -57.7% (active) in the test on NCI-H460 lung; 72.9% in the test with HOP-92 NSCLC. The growth was 71.3% with NCI-H522 lung, -34.2% (active) with A549/ATCC NSCLC, 89.7% with 786-0 renal and 38.2% in the test on COLO 205 colon.
With `CCCCCCCCSC1=CC(=O)C(OC)=C(OC)C1=O`, the growth is 26.6% in the test on NCI-H23 lung; 80.9% with NCI-H226 lung; 89.4% in the test with NCI-H322M lung; 91.3% in the test with HOP-62 NSCLC; 45.9% in the test with NCI-H460 lung; -31.3% (active) in the test on HOP-92 NSCLC. The growth in the test on NCI-H522 lung was -97.8% (active); in the test with A549/ATCC NSCLC it was 57.2%; in the test on 786-0 renal it was 61.9%; in the test with COLO 205 colon, 37.1%.
Turning to `CN1CCCCC1CCN1c2ccccc2Sc2ccc(Br)cc21` (stereo not given), the growth with NCI-H23 lung was 77.4%; with NCI-H226 lung, 89.9%; with NCI-H322M lung, 59.1%; in the test with HOP-62 NSCLC, 85.7%; in the test on NCI-H460 lung it was 64.9%; with HOP-92 NSCLC, 45.5%. Further, the growth was 62.9% with NCI-H522 lung, 67.5% in the test with A549/ATCC NSCLC, 55% with 786-0 renal and 51.5% in the test on COLO 205 colon.
Consider `O=[N+]([O-])c1cccc(-c2nc3sccn3c2-c2ccnc(NCCCNS(=O)(=O)c3cccc(F)c3)n2)c1`, for which the growth in the test on NCI-H23 lung was -9.68% (active); in the test with NCI-H226 lung, -5.67% (active); with NCI-H322M lung, 45.2%; with HOP-62 NSCLC, 13.1%; in the test with NCI-H460 lung, 16.3%; in the test with HOP-92 NSCLC, 46.3%. Further, the growth with NCI-H522 lung is -8.69% (active); with A549/ATCC NSCLC, 7.27% (active); with 786-0 renal, 43.4%; with COLO 205 colon, -2.26% (active).
As to `COc1cc2c(c(OC)c1OC)-c1ccc(N=NC(N)=S)c(=O)cc1[C@@H](NC(C)=O)CC2`, the growth with NCI-H23 lung is 1.29% (active); in the test on NCI-H226 lung, 41.8%; in the test with NCI-H322M lung, 36.5%; with HOP-62 NSCLC it was 7.96% (active); with NCI-H460 lung, 3.1% (active); with HOP-92 NSCLC, 69.6%. Further, the growth in the test on NCI-H522 lung was -59.8% (active); in the test on A549/ATCC NSCLC it was 15%; with 786-0 renal, 9.81% (active); with COLO 205 colon, -73.6% (active).
In the case of `Cc1ccc(C2CC3c4ccccc4C2C2CCCCN32)cc1` (stereo not given), the growth with NCI-H23 lung is 93.6%; in the test with NCI-H226 lung, 95.9%; in the test with NCI-H322M lung it was 84.1%; in the test on HOP-62 NSCLC it was 98.6%; in the test with NCI-H460 lung it was 104%; with HOP-92 NSCLC, 85.4%. The growth in the test with NCI-H522 lung was 72.6%; with A549/ATCC NSCLC, 89.9%; in the test on 786-0 renal it was 92.7%; with COLO 205 colon, 74%.
Turning to `COc1ccc(OCC(=O)Nc2ccc(-c3nc4ccccc4s3)cc2C)cc1`, the growth is 69.3% with NCI-H23 lung; 51% with NCI-H226 lung; 94.7% with NCI-H322M lung; 89.5% in the test on HOP-62 NSCLC; 95.5% in the test with NCI-H460 lung; 68.4% in the test on HOP-92 NSCLC. Also, the growth in the test on NCI-H522 lung is 61.6%; in the test with A549/ATCC NSCLC, 86.2%; with 786-0 renal it was 88.8%; in the test with COLO 205 colon, 120%.
As to `COc1cc(NCCCCCN=C(N)NC(N)=NC(C)C)c2ncccc2c1`, the growth is -37.5% (active) in the test with NCI-H23 lung; 71.2% in the test on NCI-H226 lung; 50.7% in the test with NCI-H322M lung; 57% with HOP-62 NSCLC; 55.7% in the test on NCI-H460 lung; 32.5% in the test on HOP-92 NSCLC. Further, the growth is -16.1% (active) in the test with NCI-H522 lung, 89.9% in the test with A549/ATCC NSCLC, 92.3% in the test with 786-0 renal and -30.3% (active) with COLO 205 colon.
Take `CCN(CC)CCC(=O)c1ccc(OC)c2ccccc12`: the growth with NCI-H23 lung was 90.8%; with NCI-H226 lung, 115%; in the test on NCI-H322M lung it was 90.9%; with HOP-62 NSCLC it was 83.4%; in the test on NCI-H460 lung it was 99.8%; in the test on HOP-92 NSCLC, 102%. In addition, the growth was 12.6% in the test on NCI-H522 lung, 100% with A549/ATCC NSCLC, 98.7% in the test on 786-0 renal and 109% with COLO 205 colon.
Turning to `COc1ccc(/C=C2\N=C3Sc4cc(Cl)ccc4C(=O)N3C2=O)cc1`, the growth in the test on NCI-H23 lung is 96%; in the test with NCI-H226 lung, 83%; in the test with NCI-H322M lung, 95.8%; with HOP-62 NSCLC, 103%; with NCI-H460 lung it was 104%; in the test with HOP-92 NSCLC, 82.6%. Besides, the growth with NCI-H522 lung was 87.5%; with A549/ATCC NSCLC it was 96.4%; in the test on 786-0 renal it was 101%; with COLO 205 colon, 105%.

The record behind these values is PubChem BioAssay (NCI).
